Laboratory results as given in PMC4336329 (PLoS ONE, 2015).
In all, about 310,000 compounds went through this assay and about 2,200 (0.71%) showed an effect of 50% or more. Effects have a minus sign here. Shown is part of a subset that was picked to be rich in strong results.

Target: human ether-à-go-go-related gene (hERG) potassium channel (human, UniProt Q12809)
Assay: primary screen, population patch clamp on CHO cells stably expressing hERG; higher = less effect of the substance

human ether-à-go-go-related gene (hERG) potassium channel, sequence (Q12809 whole entry, looked up): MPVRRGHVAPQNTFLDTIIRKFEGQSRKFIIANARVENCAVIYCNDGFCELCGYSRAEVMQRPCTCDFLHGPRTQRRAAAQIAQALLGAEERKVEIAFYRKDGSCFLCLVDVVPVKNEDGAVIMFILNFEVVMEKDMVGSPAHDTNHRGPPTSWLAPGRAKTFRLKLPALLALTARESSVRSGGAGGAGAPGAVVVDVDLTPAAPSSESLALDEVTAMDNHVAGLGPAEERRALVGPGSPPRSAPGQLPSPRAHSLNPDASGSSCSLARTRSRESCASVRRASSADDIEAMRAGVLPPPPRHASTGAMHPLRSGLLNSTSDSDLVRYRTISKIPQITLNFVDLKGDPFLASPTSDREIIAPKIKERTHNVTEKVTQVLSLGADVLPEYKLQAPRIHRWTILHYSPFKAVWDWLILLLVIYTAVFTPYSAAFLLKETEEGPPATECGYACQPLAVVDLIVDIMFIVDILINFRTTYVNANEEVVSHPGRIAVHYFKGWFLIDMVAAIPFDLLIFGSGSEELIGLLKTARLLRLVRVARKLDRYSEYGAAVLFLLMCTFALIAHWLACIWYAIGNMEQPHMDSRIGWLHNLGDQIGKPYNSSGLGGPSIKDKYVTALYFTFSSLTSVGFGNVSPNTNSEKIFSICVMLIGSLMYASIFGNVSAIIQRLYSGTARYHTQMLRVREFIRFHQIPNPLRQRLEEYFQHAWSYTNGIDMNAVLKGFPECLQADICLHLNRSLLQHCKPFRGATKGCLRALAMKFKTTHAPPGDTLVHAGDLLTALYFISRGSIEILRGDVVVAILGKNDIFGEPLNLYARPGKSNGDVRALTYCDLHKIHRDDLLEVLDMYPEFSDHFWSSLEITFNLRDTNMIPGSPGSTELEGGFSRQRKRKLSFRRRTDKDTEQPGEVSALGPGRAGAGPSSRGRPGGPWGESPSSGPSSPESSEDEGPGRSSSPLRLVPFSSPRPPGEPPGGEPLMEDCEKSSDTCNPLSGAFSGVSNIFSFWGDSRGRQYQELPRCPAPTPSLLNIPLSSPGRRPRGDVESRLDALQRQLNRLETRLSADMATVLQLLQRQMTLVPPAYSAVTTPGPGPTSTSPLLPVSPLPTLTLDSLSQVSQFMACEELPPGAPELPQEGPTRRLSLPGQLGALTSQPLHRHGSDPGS

SMILES | hERG current change (%, negative = inhibition) at 1uM [%]
COc1cc2nc(CN3CCOCC3)n(CC(=O)NCC(F)(F)F)c(=O)c2cc1OC | 11.5
Cc1ccccc1CC1CCN(CCCNC(=O)Nc2ccccc2)CC1 | -34.1
COC(=O)c1ccc(C)c(NC(=O)c2ccc(Cl)c([N+](=O)[O-])c2)c1 | 5.94
O=C(/C=C/c1ccc([N+](=O)[O-])cc1)N1CCN(Cc2ccccc2)CC1 | -63.8
COc1cccc(CC2(CO)CCCN(Cc3ccccc3Cl)C2)c1 (centres unmarked) | -12.5
N#Cc1ccc(CSc2nnc(-c3ccncc3)n2CCc2ccccc2)cc1 | -78.2
COc1ccc(CCNC(=O)/C(=C/c2cccnc2)NC(=O)c2ccccc2)cc1 | 3.27
O=C(O)CCC(=O)NNC(=O)c1cccs1 | 15.5
Cc1ccc(/C=N/Nc2nnc(Cl)c3ccccc23)cc1 | -1.46
CN(C)c1ccc(/C=N/NC(=O)c2ccc3c(c2)OCO3)cc1 | 1.12
Cn1c(=NC(=O)C2CC2)sc2cccc(F)c21 | 1.19
CS(=O)(=O)c1ccccc1C(=O)N(CCc1ccccc1)Cc1ccccc1 | 9.2
COc1ccc(C)cc1NC(=O)CN1CCN(C/C=C/c2ccccc2)CC1 | -45.2
C=CCN1C=C2C(=O)C(C)(OC(=O)CCC(=O)OC)C(=O)C(Br)=C2C=C1c1ccc(OC)cc1 (centres unmarked) | 7.67
COP(=O)(CC(=O)c1ccccc1)CC(=O)c1ccccc1 | 8.51
CCCn1c2ccc(C)cc2c2nnc(SCCN3CCOCC3)nc21 | 19
Cc1ccsc1C(=O)C1CCCN(Cc2cccn2-c2ccc(Cl)cn2)C1 (centres unmarked) | -84.3
CCOC(=O)c1ccc(CNCc2ccc(C)cc2)cc1 | -1.83
Cc1cc(C)c(NC(=O)CCCSc2nnc(N)s2)c(C)c1 | -4.26
O=C(NC1CCN(Cc2ccc(F)cc2)CC1)c1ccccc1 | -15.9
Cc1ccc2c(c1)nnn2C1CCN(CC(=O)N2CCN(c3ccc(F)cc3)CC2)CC1 | -52.5
CN1CCN(CC(O)COc2ccc(OCC(O)CN3CCN(C)CC3)cc2)CC1 (centres unmarked) | 10.2

SMILES | hERG current change (%, negative = inhibition) at 1uM [%]
O=C(Nc1ccnn1C1CCN(C2CCOCC2)CC1)c1cccc(F)c1 | 1.92
CCCCCCSc1nnc(N)s1 | 7.6
O=C(O)C(=O)O.c1ccc(-c2ccccc2OCCN2CCCCC2)cc1 | -4.98
CCOc1ccc(Nc2nc(N)nc(CCl)n2)cc1 | 7.02
Cn1nc([N+](=O)[O-])nc1Sc1nnnn1-c1ccc(C(=O)O)cc1 | 8.97
CC(=O)[O-].[K+].c1ccc2c(c1)OCCOCCOc1ccccc1OCCOCCO2 | -80.7
COc1ccc(CCn2c(SCCN3CCCCC3)nc3ccccc3c2=O)cc1OC | -8.22
COc1cc2c(cc1OC)C(COc1cc(C)cc(C)c1)N(C(C)=O)CC2 (centres unmarked) | 2.4
CCCn1c(=NC(C)=O)c(C(=O)OCC)cc2c(=O)n3ccccc3nc21 | 8.09
Cn1c(CCNC(=O)c2ccccc2F)nnc1SCc1nc2ccccc2c(=O)[nH]1 | 11.4
Cc1cc(OCC(=O)N2CCC(C(=O)O)(c3ccccc3)CC2)c2c(C)c(C)c(=O)oc2c1 | 4.94
Cc1ccc(NC(=S)/N=C(\N)Nc2nc(C)c3cc(C)c(C)cc3n2)cc1C | 8.63
COc1ccc(NC(=S)N(CCCN2CCOCC2)C(C)c2cc3ccccc3o2)cc1 (centres unmarked) | -63.1
CCCn1c(=O)c(C(=O)c2ccccc2)nc2ccccc21 | -0.484
COc1ccc(CCn2c(=N)c(C(=O)NC3CCCC3)cc3c(=O)n4ccccc4nc32)cc1 | -89.2
O=C(O)c1ccccc1C(=O)Nc1ccc(Br)c(C(F)(F)F)c1 | 2.61
CCn1ncc(NC(=O)Nc2cccc(C(F)(F)F)c2)c1C(N)=O | 5.39
CCN(CC)CCNC(=O)c1cn(CC)c2ccc(S(=O)(=O)N(C)C3CCCCC3)cc2c1=O | 9.42
CCOc1ccc(NC(=O)CN2CCN(CC(=O)Nc3ccc(C(=O)OC)cc3)CC2)cc1 | -48
CC(C)N(CCNC(=O)c1ccc(CS(=O)(=O)c2c(Cl)cccc2Cl)o1)Cc1ccccc1 | -3.94
NS(=O)(=O)c1ccc(CCNc2nc(CN3CCCCC3)nc3sc4c(c23)CCC4)cc1 | -53
CCC(=O)Nc1nnc(-c2ccco2)o1 | 2.56
